Inconclusive results are not listed. Values without a mark were called inactive. Active and inactive are the calls of the source. Unless noted, the call rests on the fitted dose curve.
On the % scale 0 is the no-effect control and ±100 the full control effect.

Estrogen receptor (Homo sapiens), sequence (P03372 whole entry, looked up): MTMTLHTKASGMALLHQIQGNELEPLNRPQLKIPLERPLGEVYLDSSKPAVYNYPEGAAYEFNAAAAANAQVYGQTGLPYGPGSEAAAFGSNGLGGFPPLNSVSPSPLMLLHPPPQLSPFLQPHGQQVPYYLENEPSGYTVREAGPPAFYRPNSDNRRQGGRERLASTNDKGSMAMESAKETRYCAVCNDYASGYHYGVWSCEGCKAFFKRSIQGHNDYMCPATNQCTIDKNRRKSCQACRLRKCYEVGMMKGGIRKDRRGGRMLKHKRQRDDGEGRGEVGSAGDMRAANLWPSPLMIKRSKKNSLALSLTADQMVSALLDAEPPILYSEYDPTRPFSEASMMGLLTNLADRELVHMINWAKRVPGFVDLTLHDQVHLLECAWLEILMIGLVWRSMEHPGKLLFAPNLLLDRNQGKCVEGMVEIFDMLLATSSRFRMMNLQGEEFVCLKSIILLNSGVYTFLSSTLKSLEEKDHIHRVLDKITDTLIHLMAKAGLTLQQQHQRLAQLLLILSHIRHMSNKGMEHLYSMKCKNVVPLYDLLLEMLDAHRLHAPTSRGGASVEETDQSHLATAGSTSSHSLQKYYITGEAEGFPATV

The target of the first assay is Estrogen receptor (Homo sapiens) (UniProt P03372). Description: qHTS assay to identify small molecule antagonists of the estrogen receptor alpha (ER-alpha) signaling pathway (AID 743069; active means well fitted curve in the direction sought with a large enough effect in the signal ratio in the repeat runs, not every such curve was filed as active; the % refers to the signal ratio). To be noted: HEK293 ER-alpha-UAS-bla, beta-lactamase ratio, antagonist mode; series mostly up to 69.4 µM; activity, negative = inhibition: at the top concentration. The procedure, abridged:
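Estradiol-stimulated ER-alpha-UAS-bla HEK293 cells, 18 hr compound exposure at 37C. LiveBLAzer B/G substrate, 2 hr RT, fluorescence read.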
On the technique in general: Quantitative high-throughput screening tests each substance at several concentrations.
With `CCCCCCCCCCOc1cc2c(=O)c(C(=O)OCC)c[nH]c2cc1OCC`, the “activity, negative = inhibition” value is 4.8%. As to `CCOC(=O)C1=NOC(c2ccccc2)(c2ccccc2)C1`, the “activity, negative = inhibition” value was 5.36%.

Turning to `CCCOC(=O)CC`, the “activity, negative = inhibition” value is 19.5%. For the compound `CCCCN(CCC(=O)OCC)C(C)=O`, the “activity, negative = inhibition” value was 4.13%.

Take `CC1OC1C1CCC2(C)OC2C1` (centres undefined): the “activity, negative = inhibition” value is 17.6%. As for `CC1=CC(=O)[C@H]2C[C@@H]1C2(C)C`, the “activity, negative = inhibition” value was -6.81%. With `CN1CCC(=C2c3ccccc3CCc3cccnc32)CC1`, the “activity, negative = inhibition” value is -12.6%. Take `CC(=O)c1ccccc1[N+](=O)[O-]`: the “activity, negative = inhibition” value is 7.85%. As for `O=C(O)c1cc(C(=O)O)cc(C(=O)O)c1`, the “activity, negative = inhibition” value is 14.3% [at 79.1 µM].

In the case of `CCCCCCC1CCC(=O)O1` (centres undefined), the “activity, negative = inhibition” value is 16.5% [at 79.1 µM]. For the compound `C=CCCCCCCCCC(=O)OCC`, the “activity, negative = inhibition” value was -31.1%.

As for `CC1=NN(c2cc(S(=O)(=O)O)ccc2Cl)C(=O)C1N=Nc1ccccc1` (centres undefined), the “activity, negative = inhibition” value is -20.1%.

`COCCOC[C@H](CC1(C(=O)NC2CCC(C(=O)O)CC2)CCCC1)C(=O)Oc1ccc2c(c1)CCC2` (some centres undefined): the “activity, negative = inhibition” value was 3.83%. As for `CO[C@@]1(NC(=O)C(C(=O)O)c2ccc(O)cc2)C(=O)N2C(C(=O)O)=C(CSc3nnnn3C)CO[C@@H]21` (some centres undefined), the “activity, negative = inhibition” value is 5.95% [at 32.6 µM].

Test system in a further assay: not listed separately
Description: qHTS assay to identify small molecule antagonists of the estrogen receptor alpha (ER-alpha) signaling pathway - cell viability counter screen (AID 743074).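 Further: HEK293 cells carrying ER-alpha-UAS-bla reporter stimulated with 17beta-estradiol; nearly all actives have a fitted effect of over 45% in size.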 Conditions: ERalpha-bla HEK293 viability, CellTiter-Glo luminescence, 18 h; series mostly up to 69.4 µM; activity, negative = cytotoxicity: at the top concentration.
`CC(C)[C@H]1CC[C@@H](C)CC1=O`: the “activity, negative = cytotoxicity” value was 18.2%.

`CCCCCCCCCCOc1cc2c(=O)c(C(=O)OCC)c[nH]c2cc1OCC`: the “activity, negative = cytotoxicity” value was -5.6%.

Turning to `CCOC(=O)C1=NOC(c2ccccc2)(c2ccccc2)C1`, the “activity, negative = cytotoxicity” value is 9.45%. In the case of `CCCOC(=O)CC`, the “activity, negative = cytotoxicity” value is 8.1%. The same measure, in the same setting: then `O=C(c1ccccc1O)c1ccccc1O`, with -8.59%; and `COc1cc2c(cc1OC)-c1cc3ccc(OC)c(OC)c3c[n+]1CC2`, with -22% [at 79.1 µM]. For `NC(=O)N[C@@H](CCC(=O)O)C(=O)O`, the “activity, negative = cytotoxicity” value is 15.8%. Take `CCCCN(CCC(=O)OCC)C(C)=O`: the “activity, negative = cytotoxicity” value was 14.6%.

For the compound `CC1OC1C1CCC2(C)OC2C1` (centres undefined), the “activity, negative = cytotoxicity” value is 5.98%.

Regarding `CC1=CC(=O)[C@H]2C[C@@H]1C2(C)C`, the “activity, negative = cytotoxicity” value is 5.44%.

In the case of `CC(C)C(=O)OC(=O)C(C)C`, the “activity, negative = cytotoxicity” value was 9.58%. Same read-out and setting: then `CCN1C=CN(C)C1C` (centres undefined), with 7.5% [at 79.1 µM]; and `O=C1NC(=O)C2CC=CCC12` (centres undefined), with 7.09%.

`CC(=O)N1C[C@H](O)C[C@H]1C(=O)O`: the “activity, negative = cytotoxicity” value is -18.7%.

With `O=C(c1ccccc1)C1(O)CCCCC1`, the “activity, negative = cytotoxicity” value was 6.37%. For `CN1CC(=O)N/C1=N/C(=O)Nc1cccc(Cl)c1`, the Potency result was “inactive”. With `CN1CCC(=C2c3ccccc3CCc3cccnc32)CC1`, the “activity, negative = cytotoxicity” value was -5.58%.

For the compound `CC(=O)c1ccccc1[N+](=O)[O-]`, the “activity, negative = cytotoxicity” value was 18.2%. Still for that read-out and setting: for `O=C(O)c1cc(C(=O)O)cc(C(=O)O)c1` the value was 15.7% [at 79.1 µM]; for `CCN(CC#N)c1cccc(C)c1`, 17.5%. In the case of `CCCCCCC1CCC(=O)O1` (centres undefined), the “activity, negative = cytotoxicity” value is 23.5% [at 79.1 µM]. As to `NC(=O)N1c2ccccc2CC(=O)c2ccccc21`, the “activity, negative = cytotoxicity” value was 9.94%. Consider `CC(C#N)(CCC(=O)O)N=NC(C)(C#N)CCC(=O)O` (centres undefined), for which the “activity, negative = cytotoxicity” value is -8.74%. As for `O=CN(CCO)CCO`, the “activity, negative = cytotoxicity” value is 10.4%. For `NC(=O)Cc1cccc2ccccc12`, the “activity, negative = cytotoxicity” value was 8.02%. For `CC(C)(C)C(=O)c1ccccc1`, the “activity, negative = cytotoxicity” value is 19.6%. As to `CC1(C)[C@@H]2CC[C@@]1(C)[C@H](O)C2`, the “activity, negative = cytotoxicity” value is 18.9%. On to `CC1=NN(c2cc(S(=O)(=O)O)ccc2Cl)C(=O)C1N=Nc1ccccc1` (centres undefined), for which the “activity, negative = cytotoxicity” value is 6.48%. Turning to `CC(C)NNC(=O)c1ccncc1`, the “activity, negative = cytotoxicity” value was -13.8%. Still for that read-out and setting: then `CCCCCC(C)N` (centres undefined), with 14.1%.

Regarding `COCCOC[C@H](CC1(C(=O)NC2CCC(C(=O)O)CC2)CCCC1)C(=O)Oc1ccc2c(c1)CCC2` (some centres undefined), the “activity, negative = cytotoxicity” value was 9.11%. For the compound `CO[C@@]1(NC(=O)C(C(=O)O)c2ccc(O)cc2)C(=O)N2C(C(=O)O)=C(CSc3nnnn3C)CO[C@@H]21` (some centres undefined), the “activity, negative = cytotoxicity” value is 9% [at 32.6 µM]. `CC(=O)Nc1ccc(OCC(O)CNC(C)C)cc1` (centres undefined): the “activity, negative = cytotoxicity” value was 20.9%. As for `CCN[C@H]1C[C@H](C)S(=O)(=O)c2sc(S(N)(=O)=O)cc21`, the “activity, negative = cytotoxicity” value is 12.9%. On the same count and under the same terms, for `CCCCOC(=O)CCC(C)=O` the value was 20.6%.

Values taken from PubChem BioAssay (Tox21).
